According to PubChem BioAssay (NCI):
This is part of a sample that, as a whole, favours compounds with a hit. Of some 83,000 tested, about 20% had one in any assay.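 Single-concentration screen, 48 h exposure, 96-well plates. Endpoint: percent growth. Below 10 = active.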 Values without a mark were called inactive. Active and inactive are the calls of the source.

Tested on: PC-3 prostate
Test: NCI-60 one-dose screen, 48 h (100 = growth as untreated, 0 = no growth, -100 = all killed)
Conditions: 10 µM unless noted

SMILES | growth
NC(=O)c1c(NC(=O)c2ccc(Cl)cc2)sc2c1CCC(=O)C2 | 15.5%
Nc1c(C(=O)Nc2cccc3ncccc23)sc2nc3c(cc12)C(=O)CCC3 | 35.1%
CCOC(=O)c1cn2ncnc(Oc3ccc(NC(=O)NC4CC4)c(F)c3)c2c1C | 87.7%
CCOC(=O)c1c2c(n3c1NCC3)-c1ccccc1C2=O | 91.1%
CCCC(O)Cn1ncc(C(=O)OCC)c1NC(=O)NCc1cccc(F)c1 (stereo not given) | 83.6%
O=C(CCC(=O)c1nc2ncccc2[nH]1)NN1C(=O)CSC1c1ccc(Cl)cc1 (stereo not given) | 94.3%
COc1ccc2nc(Cl)c(/C=C/C(=O)c3ccc(NC(=O)CSc4nnc(-c5ccc(Cl)c(Cl)c5)n4-c4ccccc4)cc3)cc2c1 | 72.5%
CS(=O)(=O)Nc1cncc(-c2ccc3ncnc(Nc4ccc(F)c(Cl)c4)c3c2)c1 | 34.5%
Cc1ccc(-c2nc(C#N)c(S(=O)(=O)NCCO)o2)cc1 | 61.7%
O=C1OCC2=C1C(c1cccc(C(F)(F)F)c1)c1cc3c(cc1N2CCO)OCO3 (stereo not given) | 25.9%
Cc1[nH]c(C(=O)Nc2cccc(OC3CCNCC3)c2)c(Cl)c1Cl | 62.9%
O=C1/C(=C/c2ccc(Br)cc2)COc2ccc(O)c(O)c21 | -26.3% (active)
CCN1C(=S)N(CC)C2C1NC(=S)N2/N=C/C=C/c1ccccc1OC (stereo not given) | 33%
COc1cc(-c2nc3occn3c2-c2ccnc(NCCCNS(=O)(=O)c3ccccc3)n2)ccc1F | 22.2%
O=C(O)c1cccc(N/C=C/C(=O)c2cc3cc(Br)ccc3oc2=O)c1 | 93.8%
N#Cc1c(Nc2ccc(F)cc2)n[nH]c1-c1cccs1 | 95.7%
COc1ccc(C2C(C#N)=C(N)Oc3c2sc2c(Br)cccc32)cc1 (stereo not given) | 25.5%
CCNc1nc(-c2ccc(F)cc2)c(C#N)c(=O)n1C | 42.8%
CC12CCC(/C(=C/NNc3ccc([N+](=O)[O-])cc3[N+](=O)[O-])C1=O)C2(C)C (stereo not given) | 59.5%
S=c1[nH]c2cc(Cl)ccc2o1 | 88%

SMILES | growth
COc1cc2c3c(c1O)-c1ccccc1[C@@H]1OC(=O)N(CC2)[C@H]31 | 70.7%
CC(C)CSc1oc(-c2ccccc2)nc1S(=O)(=O)c1ccccc1 | 79.9%
C#CCOc1cccc(-c2ncc3cc(NC(=O)CCl)ccc3n2)c1 | 11.7%
Cn1c(=O)c2c(nc(NC3=NS(=O)(=O)c4ccccc43)n2Cc2ccccc2)n(C)c1=O | 95.4%
COc1cc2c(c(OC)c1OC)C(=O)CC(c1cccc(NC(=O)c3ccccc3Br)c1)O2 (stereo not given) | 77.9%
CC(C)(CO)N(CCO)CCO | 91.4%
CC(=O)c1c(Nc2ccc(F)c(F)c2F)[nH]c2c(F)cc(F)cc2c1=O | 4.75% (active)
C#CCOc1ccc2ncnc(Nc3cccc(NC(=O)CCl)c3)c2c1 | 70%
COc1ccc(/C=C/C(=O)c2ccc(NC(=O)CSc3nnc(-c4cc(-c5ccccc5)nc5ccccc45)n3-c3ccccc3)cc2)cc1 | 89.9%
CCn1cc(C2=C(c3cn(C)c4ncccc34)C(=O)NC2=O)c2cccnc21 | 66%
NNC(=S)N/N=C/c1ccccn1 | 32.9%
Cc1ccc2nc(Cl)c(Cn3nnnc3SCc3ccccc3)cc2c1 | 90.4%
Clc1nn2c(Cn3cnc4c(NCc5ccccc5)ncnc43)nnc2c2ccccc12 | 42%
CN(C)c1ccc(/C=C2/C=C(c3ccccc3)OC2=O)cc1 | 96.9%
O=C(CN1C(=O)NC2NC(=O)NC21)N/N=C/c1ccc(Cl)cc1Cl (stereo not given) | 103%
COc1cccc(Nc2ccnc3[nH]c4ccc([N+](=O)[O-])cc4c23)c1 | 48.2%
COc1ccc(C/C(C)=C(/c2ccc(OCCN3CCCCCC3)cc2)c2ccc(OC(=O)NCc3ccccc3)cc2)cc1 | 71.8%
O=C(O)C1CN(c2cccc(Cl)c2)N(c2cccc(Cl)c2)C1=O (stereo not given) | 94.6%
CN(C)c1ccc(/C=C/C(=O)c2ccc(Nc3nc(Nc4ccc(F)cc4)nc(Nc4ccc(Cl)cc4)n3)cc2)cc1 | 57.2%
COC(=O)c1nc(-c2ccccc2)oc1S(=O)(=O)N1CCC(C(N)=O)CC1 | 62.7%
